Screening data: PubChem BioAssay, The Scripps Research Institute Molecular Screening Center
PLCg1 inh: blocks human PLC-gamma1 enzyme activity | P19174 | purified PLC-gamma1, fluorogenic substrate, fluorescence | inhibition, % at 12.2 µM | actives 0.84% (n = 370,000); in the data active = inhibition above about 9.5%
KLK7 zymogen act: activates the human kallikrein-7 zymogen. AID 652039. activation, % at 7 µM. actives 0.9% (n = 370,000). P49862. purified proKLK7, EDANS-DABCYL substrate fluorescence; 100% is mature enzyme control, 0% vehicle;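 active = activation above the mean of all tested compounds plus 3 SD, computed per campaign excluding outliers beyond control limits, cut at about 13% in these data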
PLC-beta3 inh: PLC-beta3 (human) inhibition, primary screen; actives 0.18% (n = 370,000); Q01970; inhibition, % at 12.2 µM; AID 720704; Purified PLC-beta3, fluorogenic substrate, fluorescence; in the data active = inhibition above about 11%
ADAM17 inh: ADAM17 inhibition, QFRET primary screen. actives 0.83% (n = 370,000). P78536. recombinant ADAM17, EDANS/DABCYL FRET peptide cleavage. AID 720648. inhibition, % at 6.95 µM;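 active = inhibition above the mean of compounds lying between control limits plus 3 SD, set per campaign, cut at about 8.5% in these data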
HGIII-sPLA2 inh: Blocks human group III sPLA2 activity | Q9NZ20 | QFRET BODIPY PC-A2 liposome hydrolysis, fluorescence | inhibition, % at 12.2 µM | actives 0.56% (n = 370,000) | AID 743126;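 active = inhibition above mean plus 3 SD of compounds lying within the high and low control bounds, cut at about 19% in these data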
ADAM10 inh: ADAM10 inhibition, QFRET primary screen; O14672; recombinant ADAM10, EDANS/DABCYL FRET peptide cleavage, 3 h; inhibition, % at 7 µM; actives 0.62% (n = 370,000); AID 720582;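 active = inhibition above a per-campaign cutoff equal to the mean of compounds falling between control-based bounds plus 3 SD, cut at about 20% in these data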
proKLK7 act conf: proKLK7 activation, confirmation; shares compounds with KLK7 zymogen act; purified proKLK7, EDANS-DABCYL substrate fluorescence; scaled: vehicle 0, mature enzyme 100; activation, % at 7 µM; actives 68% (n = 3,200);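 active = activation, as change over the incubation, above the mean of all tested compounds plus 3 SD, cut at about 13% in these data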
EDANS interfere: fluorescence interference counter-screen for KLK7 activators; shares compounds with KLK7 zymogen act; EDANS-DABCYL substrate fluorescence interference, no enzyme, 4 h; solvent 0%, active enzyme control 100%; activation, % at 7 µM; actives 80% (n = 3,200);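 active = activation above the all-compound mean plus 3 SD, ignoring values outside control-based bounds, cut at about 4.8% in these data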;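 also: value is the 4 h activation minus the activation read at time zero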
K7 EDANS ctr: optically interferes with EDANS-DABCYL fluorescence, kallikrein-7 activator counter-screen; EDANS-DABCYL peptide fluorescence interference, no enzyme; shares compounds with KLK7 zymogen act; actives 20% (n = 250); EC50, µM; AID 720493;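 active = compounds that raise the fluorescence signal in this interference counterscreen, with EC50 at or below 10 µM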;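 also: intact quenched peptide substrate alone read at 355 nm excitation and 520 nm emission; signal is fluorescence gain from T0 to T4 after four hours at room temperature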
Large screens that a line does not name were inactive (follow-up assays come after a bar, where shown). Shown are actives, neighbours in structure and some others; about 3.4% of the full set was active somewhere.

CSc1ccc(CN(C)C(=O)CN2C(=O)NC3(CCCC3)C2=O)cc1	none
COc1ccccc1-c1coc2c(CN3CCN(CCO)CC3)c(O)ccc2c1=O	KLK7 zymogen act 110.8 | proKLK7 act conf 73.9 | EDANS interfere 80.9
CN[C@H]1C[C@H]2c3[nH]c4ccccc4c3CCN2C(=O)[C@H]1[C@H](C)O	KLK7 zymogen act 28 | proKLK7 act conf 14 | EDANS interfere 13
C#CCOc1c(Cl)cc(C2C3=C(CCCC3=O)N(CC(=O)O)C3=C2C(=O)CCC3)cc1OC	KLK7 zymogen act 16 | proKLK7 act conf 72 | EDANS interfere 80
CN(C)Cc1c(O)c(Cl)cc2c3c(c(=O)oc12)CCCC3	KLK7 zymogen act 47 | proKLK7 act conf 70 | EDANS interfere 72
CC(=O)N1CC2(NC(=O)c3ccccc3N2)c2ccccc21 (stereo not drawn)	KLK7 zymogen act 19 | proKLK7 act conf 17 | EDANS interfere 18
O=C(Oc1ccc2ccc(=O)oc2c1)c1ccc([N+](=O)[O-])cc1	KLK7 zymogen act 45 | proKLK7 act conf 593 | EDANS interfere 573
O=C(C(=O)N1CCN(C(=O)C2CCCC2)CC1)c1cccc(C(F)(F)F)c1	none
CCOc1ccc(Cl)cc1-c1cc(C(=O)Nc2ccc(OC)cc2OC)[nH]n1	none
COc1ccccc1-c1coc2c(CN3CCN(C)CC3)c(O)ccc2c1=O	KLK7 zymogen act 80.2 | proKLK7 act conf 73.3 | EDANS interfere 72.8
Cc1ccccc1NC1=NS(=O)(=O)c2ccccc21	none
CCOCCn1c(CN2CCN(c3ccc(OC)cc3)CC2)nc2c1c(=O)n(C)c(=O)n2C	none
Cc1cc(C)cc(OCC(=O)NCC2CCCO2)c1 (stereo not drawn)	none
CC(OC(=O)CSCC(=O)Nc1ccc(Cl)cc1)C(=O)N(C)Cc1ccccc1 (stereo not drawn)	none
COc1cc(/C=C/C(=O)c2ccccc2)cc(OC)c1OC	none (no result: KLK7 zymogen act)
O=C(NC1CC1)c1cccc(-c2cncc3nccn23)c1	KLK7 zymogen act 16 | proKLK7 act conf inactive | EDANS interfere 11
COc1ccccc1C1C2=C(CCCC2=O)N(CC(=O)O)C2=C1C(=O)CCC2	none
CCCCC(=O)Nc1c(-c2ccc(OC)c(OC)c2)c(=O)c2ccccc2n1C	none
Nc1cc2sc(-c3ccc(C(=O)O)cc3)nc2cc1Cl	KLK7 zymogen act 51 | proKLK7 act conf 68 | EDANS interfere 75
c1cc(-c2ccsc2)n2ccnc2c1	none
CCCCNC(=O)C1C(c2ccc(C(F)(F)F)cc2)=Nc2ccccc2N1C(=O)c1ccc2nc(C)[nH]c2c1 (stereo not drawn)	KLK7 zymogen act 92.2 | proKLK7 act conf inactive | EDANS interfere inactive
N#C/C(=C(/O)CCCl)c1ccccn1	KLK7 zymogen act 208.6 | proKLK7 act conf 389.0 | EDANS interfere 395.1
CCOc1ccccc1Oc1c(C)oc2cc(OC(=O)c3ccco3)ccc2c1=O	KLK7 zymogen act 28 | proKLK7 act conf 272 | EDANS interfere 238
c1cc(-c2ccc(CN3CCOCC3)cc2)n2ccnc2c1	KLK7 zymogen act 24 | proKLK7 act conf 21 | EDANS interfere 22
N#C/C(=C\c1ccncc1)c1nc2c(s1)CCCC2	KLK7 zymogen act 38.2 | proKLK7 act conf 22.1 | EDANS interfere 21.6
CCN(CC)CCN1C(=O)c2ccccc2NC1c1cccc(F)c1 (stereo not drawn)	KLK7 zymogen act 71.5 | proKLK7 act conf 34.8 | EDANS interfere 33.4
COc1cccc(CNC(=S)Nc2ccc3c(c2)c(=O)n(C)n3C)c1	KLK7 zymogen act 25 | proKLK7 act conf inactive | EDANS interfere 13
Cc1sc2ncnc(N3CCN(Cc4ccccc4)CC3)c2c1-c1ccc(F)cc1	none
Nc1c(N(CCC2=CCCCC2)C(=O)c2ccccc2F)c(=O)[nH]c(=O)n1Cc1ccccc1	none
CC(=O)Nc1cccc(NC(=O)CSc2ncc(C(=O)Nc3ccccc3)c(=O)n2C)c1	KLK7 zymogen act 100 | proKLK7 act conf inactive | EDANS interfere 13
CC(C)N1CCN(c2ccc(OC[C@H]3CO[C@](Cn4cncn4)(c4ccc(Cl)cc4Cl)O3)cc2)CC1	none
C[C@H]1[C@@H](NC(=O)c2cccc(C(F)(F)F)c2)CC[C@@]23CCCN2C(=O)CCC[C@@H]13	none (no result: KLK7 zymogen act)
CC1(c2ccc(OC(F)F)cc2)NC(=O)N(CC(=O)Nc2ccc(OC(F)F)cc2)C1=O (stereo not drawn)	none
N#CC1=C(N)C(C#N)(C#N)[C@H](c2ccoc2)[C@H]2CN(Cc3ccccc3)CC=C12	KLK7 zymogen act 13 | proKLK7 act conf inactive | EDANS interfere inactive
COc1ccc(CNC(=O)c2cc3c(=O)n4ccccc4nc3n(Cc3cccnc3)c2=N)cc1	none
Cc1cc(=O)oc2c(CN3CCOCC3)c(O)ccc12	KLK7 zymogen act 99.5 | proKLK7 act conf 74.1 | EDANS interfere 64.8
CCOC(=O)CCCCCC(=O)Nc1ccc2c(c1)CC(=O)N([C@H](C)CO)C[C@@H](C)[C@H](CN(C)Cc1ccc3c(c1)OCO3)O2	none
CC(C)CN1C(=O)c2ccc(NC(=O)c3cccs3)cc2C1=O	KLK7 zymogen act 12.9 | proKLK7 act conf inactive | EDANS interfere inactive
CCC(C)(C)n1nnnc1CN(Cc1cc2cc(OC)c(OC)cc2[nH]c1=O)C1CCCC1	KLK7 zymogen act 16 | proKLK7 act conf inactive | EDANS interfere inactive
CC(C)NC(=O)Nc1ccc2c(c1)C(=O)N([C@H](C)CO)C[C@@H](C)[C@@H](CN(C)C(=O)NC1CCCCC1)O2	none
CCOC(=O)NN1C(=O)c2ccccc2NC1c1ccc(OC)c(OC)c1 (stereo not drawn)	KLK7 zymogen act 19.7 | proKLK7 act conf 25.1 | EDANS interfere 26.4
COC(=O)C1=C(C)N(C)C(=NCc2cccc(C(F)(F)F)c2)NC1c1ccc(Cl)cc1 (stereo not drawn)	none
C/C(=N/NC(=O)CC1N=C(Cc2ccccc2)NNC1=O)c1cccnc1 (stereo not drawn)	none
COC(=O)C1=C(C)N(Cc2ccccc2)C(=S)NC1c1cccc(Br)c1 (stereo not drawn)	none
O=C(COc1ccc(/C=N/NC(=O)c2ccncc2)cc1)Nc1ccccc1	KLK7 zymogen act 27 | proKLK7 act conf inactive | EDANS interfere inactive
O=C(O)c1cccc(NC(=O)c2cc(NC(=O)c3ccccc3)cc(NC(=O)c3ccccc3)c2)c1	none
COCCN(CCOC)Cc1c(O)ccc2c1O/C(=C\c1ccco1)C2=O	KLK7 zymogen act 18.7 | proKLK7 act conf 23.0 | EDANS interfere 26.7
C[C@H]1[C@H](NCc2cccnc2)CC[C@@]23CCCN2C(=O)CCC[C@@H]13	none (no result: KLK7 zymogen act)
Cc1ccc(O)c(NC(=S)NC(=O)CC(C)C)c1	none
